PMC5540273 (PLoS ONE, 2017)

The compounds below were run on SRPK3. Conditions: concentration: 1 μM, replicates: in singlicate; n = 1.
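Also: KINOMEscan kinase panel screen.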

Structure (SMILES) | %Inh [%]
Cc1ccc(F)c(C(=O)Nc2cccc(-c3nn4ccccc4c3-c3ccnc(Nc4cccc(F)c4)n3)c2)c1F [GSK361061] | 25
Cl.Cl.NCC(NC(=O)c1cc(-c2ccccc2)c(-c2ccnc3[nH]ccc23)s1)c1ccccc1 (stereo not shown) [GSK1321561] | 0
Cc1cccc(Nc2nc(N[C@H]3CCNC3)ncc2C(N)=O)c1.Cl [GSK2197149] | 76
COc1cccc(C2=C(Nc3ccc(Cl)c(C(=O)O)c3)C(=O)NC2=O)c1 [SB-390769] | 17
O=C(Nc1cccc(-c2nn3ccccc3c2-c2ccnc(Nc3cccc(F)c3)n2)c1)c1c(F)ccc(F)c1Cl [GSK357952] | 0
COc1cccc(NC(=O)NC2CCN(c3ccnc(Nc4cc(OC)c(OC)c(OC)c4)n3)C2)c1 (stereo not shown) [GSK1379763] | 0
O=c1[nH]cc(-c2ccc(N3CCOCC3)cc2)c2sc(-c3cn[nH]c3)cc12 [GSK2276055] | 0
CC(C)(C)c1ccc2nccc(Nc3cccc(O)c3)c2c1 [GW856795] | 20
COc1ccc(Nc2nccc(N3CCC(NC(=O)Nc4cccc(OC)c4)C3)n2)cc1 (stereo not shown) [GSK1379742] | 0
CCS(=O)(=O)c1ccc(OC)c(Nc2nccc(-c3c(-c4cccc(NC(=O)c5c(F)cccc5F)c4)nn4ncccc34)n2)c1 [GSK326180] | 0
CC(C)c1nc(-c2cccc(NS(=O)(=O)c3c(F)cccc3F)c2F)c(-c2ccnc(Nc3ccc(N4CCOCC4)nc3)n2)s1 [GSK2008607] | 0
Fc1ccc(-c2ncn(C3CCNCC3)c2-c2ccnc(Oc3ccc(-c4ccccc4)cc3)n2)cc1 [SB-245391] | 5
O=C(Nc1n[nH]c2cc(-c3ccoc3)ccc12)C1CC1 [SB-738481] | 37
Nc1ncc(-c2cccnc2)c2scc(-c3ccc4c(c3)CCN4C(=O)Cc3ccccc3)c12 [GSK683281] | 28
Nc1ncc(-c2ccc3nccc(-c4ccncc4)c3c2)cc1S(=O)(=O)N1CCOCC1 [GSK1627798] | 4
C[C@@H]1CC[C@@H](C(=O)Nc2ccccc2)CN1c1cc(-c2ccc3c(N)n[nH]c3c2)nc(N)n1 [GSK2286062] | 0
Cn1cc(-c2ccc3c(c2)CCN3C(=O)Cc2cccc(F)c2)c2c(N)ncnc21 [GSK2603358] | 9
Cc1ccc(C(=O)N2CC[C@@H](O)C2)cc1-n1c(C)cc(OCc2ccc(F)cc2F)c(Br)c1=O | 0
CN1CCN(Cc2cccc(-c3ccc4c(Nc5ccc(Oc6ccccc6)cc5)ccnc4c3)c2)CC1 [GW578342] | 0
CN(C)S(=O)(=O)c1cc(-c2ccc3nccc(-c4cccc(S(N)(=O)=O)c4)c3c2)cnc1N [GSK1669921] | 19
COc1cc(Nc2nccc(-c3c(-c4cccc(NC(=O)c5c(F)cccc5F)c4)nn4ncccc34)n2)cc(OC)c1OC [GSK327238] | 0
COCCOCCOc1cc2ncc3c4ccc(C#N)cc4[nH]c3c2cc1OC | 27
Cc1ccc(C(=O)Nc2ccc(Nc3ccnc4cc(-c5nccs5)ccc34)cc2O)cc1.Cl [GW494702] | 13
CC(=O)N1CCN(c2ccc(Nc3nccc(-c4sc(C(C)C)nc4-c4cccc(NS(=O)(=O)c5cccc(Cl)c5)c4)n3)cn2)CC1 [GSK1660437] | 44
COc1cccc(C(=O)Nc2cccc(Oc3ccc4nc(NC(=O)C5CC5)cn4n3)c2)c1 | 0
Cc1cccc(NC(=O)Nc2ccc(Oc3ncnc4ccn(C)c34)cc2)c1 | 0
Cc1ccc(S(=O)(=O)Nc2ccc(Nc3nccc(Nc4cccc5[nH]ncc45)n3)cc2)cc1 [GSK581271] | 9
O=C(Nc1ccccc1F)NC1CCN(c2ccnc(Nc3ccc(F)cc3)n2)CC1 [GSK1379800] | 0
Nc1n[nH]c2cnc(-c3ccccc3)cc12 [SB-642124] | 24
c1ccc(-c2n[nH]cc2Nc2ccnc3ccccc23)nc1 [GW694077] | 90

Each compound was assayed on STK16. Conditions: concentration: 1 μM, replicates: in singlicate; n = 1.

Structure (SMILES) | %Inh [%]
CN(c1ccc(NC(=O)Nc2cc(C(F)(F)F)ccc2F)cc1)c1ccnc(Nc2ccc(S(N)(=O)=O)cc2)n1 [GW809893] | 12
Nc1ncnc2c1nc(-c1ccccc1)n2-c1ccccc1 [SKF-97293] | 0
CN1CCN(CCCNc2nccc(-c3c(-c4ccc(F)cc4)nn4cc(C(F)(F)F)ccc34)n2)CC1 [GW621581] | 0
O=C(Nc1cccc(-c2nn3ccccc3c2-c2ccnc(Nc3cccc(C(F)(F)F)c3)n2)c1)c1c(F)cccc1F [GSK292658] | 0
COc1cc(Nc2nccc(N3CCC(NC(=O)Nc4cccc(C(C)=O)c4)C3)n2)cc(OC)c1OC (stereo not shown) [GSK1379753] | 83
Cl.Cl.NCC(C(=O)Nc1cc(Br)c(-c2ccnc3[nH]ccc23)s1)c1ccccc1 (stereo not shown) [GSK1269851] | 13
COc1ccc(Nc2nccc(NCCNC(=O)c3cc4ccccc4s3)n2)cc1 [GSK1379896] | 13
Cc1ccc(F)c(C(=O)Nc2cccc(-c3nn4ccccc4c3-c3ccnc(Nc4cccc(F)c4)n3)c2)c1F [GSK361061] | 5
Cl.Cl.NCC(NC(=O)c1cc(-c2ccccc2)c(-c2ccnc3[nH]ccc23)s1)c1ccccc1 (stereo not shown) [GSK1321561] | 3
Cc1cccc(Nc2nc(N[C@H]3CCNC3)ncc2C(N)=O)c1.Cl [GSK2197149] | 12
COc1cccc(C2=C(Nc3ccc(Cl)c(C(=O)O)c3)C(=O)NC2=O)c1 [SB-390769] | 8
O=C(Nc1cccc(-c2nn3ccccc3c2-c2ccnc(Nc3cccc(F)c3)n2)c1)c1c(F)ccc(F)c1Cl [GSK357952] | 0
COc1cccc(NC(=O)NC2CCN(c3ccnc(Nc4cc(OC)c(OC)c(OC)c4)n3)C2)c1 (stereo not shown) [GSK1379763] | 77
O=c1[nH]cc(-c2ccc(N3CCOCC3)cc2)c2sc(-c3cn[nH]c3)cc12 [GSK2276055] | 35
CC(C)(C)c1ccc2nccc(Nc3cccc(O)c3)c2c1 [GW856795] | 0
COc1ccc(Nc2nccc(N3CCC(NC(=O)Nc4cccc(OC)c4)C3)n2)cc1 (stereo not shown) [GSK1379742] | 0
CCS(=O)(=O)c1ccc(OC)c(Nc2nccc(-c3c(-c4cccc(NC(=O)c5c(F)cccc5F)c4)nn4ncccc34)n2)c1 [GSK326180] | 25
CC(C)c1nc(-c2cccc(NS(=O)(=O)c3c(F)cccc3F)c2F)c(-c2ccnc(Nc3ccc(N4CCOCC4)nc3)n2)s1 [GSK2008607] | 46
Fc1ccc(-c2ncn(C3CCNCC3)c2-c2ccnc(Oc3ccc(-c4ccccc4)cc3)n2)cc1 [SB-245391] | 14

Structure (SMILES) | %Inh [%]
O=C(Nc1n[nH]c2cc(-c3ccoc3)ccc12)C1CC1 [SB-738481] | 21
Nc1ncc(-c2cccnc2)c2scc(-c3ccc4c(c3)CCN4C(=O)Cc3ccccc3)c12 [GSK683281] | 4
Nc1ncc(-c2ccc3nccc(-c4ccncc4)c3c2)cc1S(=O)(=O)N1CCOCC1 [GSK1627798] | 22
C[C@@H]1CC[C@@H](C(=O)Nc2ccccc2)CN1c1cc(-c2ccc3c(N)n[nH]c3c2)nc(N)n1 [GSK2286062] | 8
Cn1cc(-c2ccc3c(c2)CCN3C(=O)Cc2cccc(F)c2)c2c(N)ncnc21 [GSK2603358] | 13
Cc1ccc(C(=O)N2CC[C@@H](O)C2)cc1-n1c(C)cc(OCc2ccc(F)cc2F)c(Br)c1=O | 19
CN1CCN(Cc2cccc(-c3ccc4c(Nc5ccc(Oc6ccccc6)cc5)ccnc4c3)c2)CC1 [GW578342] | 2
CN(C)S(=O)(=O)c1cc(-c2ccc3nccc(-c4cccc(S(N)(=O)=O)c4)c3c2)cnc1N [GSK1669921] | 45
COc1cc(Nc2nccc(-c3c(-c4cccc(NC(=O)c5c(F)cccc5F)c4)nn4ncccc34)n2)cc(OC)c1OC [GSK327238] | 67
COCCOCCOc1cc2ncc3c4ccc(C#N)cc4[nH]c3c2cc1OC | 11
Cc1ccc(C(=O)Nc2ccc(Nc3ccnc4cc(-c5nccs5)ccc34)cc2O)cc1.Cl [GW494702] | 0
CC(=O)N1CCN(c2ccc(Nc3nccc(-c4sc(C(C)C)nc4-c4cccc(NS(=O)(=O)c5cccc(Cl)c5)c4)n3)cn2)CC1 [GSK1660437] | 0
COc1cccc(C(=O)Nc2cccc(Oc3ccc4nc(NC(=O)C5CC5)cn4n3)c2)c1 | 0
Cc1cccc(NC(=O)Nc2ccc(Oc3ncnc4ccn(C)c34)cc2)c1 | 0
Cc1ccc(S(=O)(=O)Nc2ccc(Nc3nccc(Nc4cccc5[nH]ncc45)n3)cc2)cc1 [GSK581271] | 43
O=C(Nc1ccccc1F)NC1CCN(c2ccnc(Nc3ccc(F)cc3)n2)CC1 [GSK1379800] | 16
Nc1n[nH]c2cnc(-c3ccccc3)cc12 [SB-642124] | 45
c1ccc(-c2n[nH]cc2Nc2ccnc3ccccc23)nc1 [GW694077] | 15
